Source: PubChem BioAssay (The Scripps Research Institute Molecular Screening Center)
PAFAH1B2 FP inh = PAFAH1B2 enzyme inhibitors, primary screen, biochemical, fluorescence polarization, human | 340,000 tested, 1.2% active | Platelet-activating factor acetylhydrolase IB subunit alpha2 (Homo sapiens), P68402 | recombinant PAFAH1B2, FP-rhodamine activity probe | AID 492953, 2010 | inhibition, % at 3.39 µM;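 active means inhibition above the mean of all tested compounds plus 3 SD, cut at about 24% in these data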;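 further: 0% = enzyme with DMSO and 100% = wells lacking PAFAH1B2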
Target sequence (P68402 whole entry, looked up): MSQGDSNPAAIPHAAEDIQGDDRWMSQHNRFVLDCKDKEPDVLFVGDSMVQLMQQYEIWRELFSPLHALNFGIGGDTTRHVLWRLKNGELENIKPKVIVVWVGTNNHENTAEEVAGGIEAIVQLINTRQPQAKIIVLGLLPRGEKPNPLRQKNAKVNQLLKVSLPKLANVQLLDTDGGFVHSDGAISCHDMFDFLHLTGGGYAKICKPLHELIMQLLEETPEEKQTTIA
PAFAH2 FP inh = PAFAH2 enzyme inhibitors, primary screen, biochemical, fluorescence polarization, human; Platelet-activating factor acetylhydrolase 2, cytoplasmic (Homo sapiens), Q99487; recombinant PAFAH2, FP-rhodamine activity probe; inhibition, % at 3.39 µM; 340,000 tested, 0.99% active; AID 492956, 2010;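 active means inhibition above the mean over all tested compounds plus 3 SD, cut at about 30% in these data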;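 further: inhibitors block probe labeling of enzyme so polarization drops; 0% = enzyme with DMSO and 100% = wells lacking PAFAH2 protein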
PAFAH1B3 inh = PAFAH1B3 enzyme inhibitors, primary screen, biochemical, fluorescence polarization, human; AID 492972, 2010; recombinant PAFAH1B3, FP-rhodamine probe; 340,000 tested, 0.28% active; inhibition, % at 3.39 µM; Platelet-activating factor acetylhydrolase IB subunit alpha1 (Homo sapiens), Q15102;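 active means inhibition above the screen-wide average of all tested compounds plus 3 SD, cut at about 25% in these data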;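 further: 0% = enzyme with DMSO only and 100% = wells lacking PAFAH1B3 protein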
LYPLA2 inh = LYPLA2 inhibitors, primary screen, counter-screen for PME1 inhibitor project, biochemical, fluorescence polarization, FP-Rh probe ABPP; Acyl-protein thioesterase 2 (Homo sapiens), O95372; recombinant LYPLA2; inhibition, % at 5.9 µM; 320,000 tested, 0.38% active; AID 2177, 2009;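 active means inhibition above the screen-wide mean plus 3 SD, limit set per campaign, cut at about 26% in these data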;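 further: 0% = LYPLA2 with DMSO and 100% = wells lacking LYPLA2 enzyme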
LYPLA1 inh = LYPLA1 inhibitors, primary screen, counter-screen for PME1 inhibitor project, biochemical, fluorescence polarization, FP-Rh probe ABPP | 320,000 tested, 0.16% active | recombinant LYPLA1 | inhibition, % at 5.9 µM;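 active means inhibition above the mean of all tested compounds plus 3 SD, set per campaign, cut at about 14% in these data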;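 further: inhibitors block serine hydrolase probe labeling of LYPLA1 so polarization falls; 0% = enzyme with DMSO and 100% = wells lacking LYPLA1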
Target sequence (O75608 whole entry, looked up): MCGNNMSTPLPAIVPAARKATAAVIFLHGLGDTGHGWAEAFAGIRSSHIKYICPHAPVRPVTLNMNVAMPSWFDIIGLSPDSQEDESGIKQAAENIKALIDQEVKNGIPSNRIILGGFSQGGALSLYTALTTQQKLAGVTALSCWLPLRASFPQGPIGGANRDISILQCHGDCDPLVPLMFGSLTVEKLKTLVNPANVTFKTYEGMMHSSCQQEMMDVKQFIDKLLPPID
pPAFAH FP inh = pPAFAH enzyme inhibitors, primary screen, biochemical, fluorescence polarization, human; recombinant pPAFAH, FP-rhodamine probe fluorescence polarization; inhibition, % at 3.39 µM; 330,000 tested, 1.5% active; AID 463082, 2010;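 active means inhibition above the mean inhibition across the screen plus 3 SD, cut at about 25% in these data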;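 further: inhibitors block binding of the rhodamine activity-based probe so polarization drops; 0% = enzyme with DMSO and 100% = wells lacking pPAFAH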
pPAFAH confirm = pPAFAH (PLA2G7) enzyme inhibitors, confirmation, biochemical, fluorescence polarization, human; inhibition, % at 3.39 µM; 2,300 tested, 72% active; shares compounds with pPAFAH FP inh; recombinant pPAFAH, FP-Rh probe fluorescence polarization;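 active means mean inhibition of the triplicate above the hit cutoff set for the earlier primary screen, cut at about 25% in these data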;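 further: 0% = enzyme with DMSO and 100% = wells lacking pPAFAH enzyme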
Active calls of the source: *; / = no result given. In the library only some 2.9% were active in any assay of this set; here they are far more common.

SMILES	PAFAH1B2 FP inh	PAFAH2 FP inh	PAFAH1B3 inh	LYPLA2 inh	LYPLA1 inh	pPAFAH FP inh	pPAFAH confirm
O=C(COC(=O)c1cc(S(=O)(=O)NCc2ccccc2)ccc1O)NCc1ccccc1	15	8	8	3	-2	10	/
O=C1c2ccc(-c3ccc(Cl)c(C(F)(F)F)c3)cc2S(=O)(=O)c2cccc(C(=O)N3CCN(c4ncc(Br)cn4)CC3)c21	10	1	2	/	/	9	/
COC(=O)[C@@H](Cc1ccccc1)NS(=O)(=O)N[C@H](Cc1ccccc1)C(=O)OC	4	-4	4	/	/	/	/
O=C(N/N=C/c1cc(Cl)cc(Cl)c1O)c1ccncc1	-1	-1	10	0	-1	7	/
Cc1ccccc1OCCn1c(C)nc2ccccc21	9	-8	15	4	1	2	/
CCn1c2ccccc2c2cc(NC(=O)COC(=O)c3ccc(NC(=O)CC#N)cc3)ccc21	5	-12	-3	-11	-22	35*	18
O=C(O)CN1C(=O)/C(=C\c2cc(Br)ccc2OCc2ccc(Cl)cc2Cl)SC1=S	18	33*	-1	-12	-8	52*	67*
COc1cc(Cl)c(C)cc1NC(=O)CSc1sc2c(O)cc(=O)[nH]c2c1C#N	9	14	13	-19	-18	40*	31*
Cc1cccc(NC(=O)Nc2ccc(C)c(C)c2)n1	1	3	6	4	5	4	/
CCOC(=O)N1CCN(C(=O)C2CC(=O)N(c3ccc(OC)cc3)C2c2ccc(OC)cc2)CC1 (stereo unspecified)	4	-5	1	5	-1	2	/
CC(=O)Nc1ccc(NC(=O)COC(=O)c2ccc(Cl)nc2)cc1	0	1	7	/	/	/	/
OC(CNCC1CCCO1)Cn1c2ccc(Cl)cc2c2cc(Cl)ccc21 (stereo unspecified)	1	-13	-6	-3	-9	41*	34*
O=C1CCCC2=C1Sc1ccc(Cl)cc1N2	7	-1	5	5	0	11	/
COc1ccccc1NC(=O)Nc1ccc(C(N)=O)cc1	2	-1	0	2	2	42*	-1
CC1Cc2ccccc2N1C(=O)CSc1nnc(Cn2nnc3ccccc32)n1C (stereo unspecified)	1	2	0	-7	0	7	/
CCCC1Nc2ccc(C(=O)O)cc2C2C=CCC12 (stereo unspecified)	18	44*	32*	0	-5	46*	31*
CCOc1ccc(NS(=O)(=O)c2ccc(C(=O)NCC(c3ccc(OC)cc3)N3CCCC3)cc2)cc1 (stereo unspecified)	2	8	3	-4	-3	49*	41*
COc1cc(/C=C2/C(=O)NN(c3ccc(F)cc3)C2=O)cc(Cl)c1O	7	-2	0	2	-1	4	/
O=C(CCCNC(=O)c1ccc(Cl)cc1)Nc1ccccc1F	6	-1	10	-2	-1	0	/
COc1ccccc1NC(=O)COC(=O)C1CCCC1	4	3	2	/	/	6	/
CCOc1cc(C(=O)OCC(=O)c2cc(C)n(CC3CCCO3)c2C)ccc1OCC(=O)N1CCOCC1 (stereo unspecified)	0	8	11	4	-4	-3	/
Cc1ccc2c(CC(=O)NCc3ccc4c(c3)OCO4)coc2c1	15	6	-3	-5	1	-3	/
Cc1c2ccccc2cc[n+]1CCCS(=O)(=O)[O-]	-4	-6	6	-5	-2	3	/
CSc1nsc(SCC(=O)Nc2nncs2)n1	-6	1	1	-1	-4	4	/
CCOC(=O)c1c(C)[nH]c(C)c1S(=O)(=O)N(C)CC(=O)Nc1ccccc1	1	2	4	6	-1	38*	4
